The assay is described as follows: qHTS profiling of the MIPE4 collection as inhibitors of Plasmodium falciparum (DD2) proliferation (Rep 2) (AID 743346). The following applies: P. falciparum Dd2 in erythrocytes, SYBR Green DNA, 72 h; at 28.5 µM. The source says:
Plasmodium falciparum is a virulent malarial parasite that kills 1-2 million people worldwide each year. Transmitted by mosquitoes, the sporozoite form of the parasite enters the blood stream to infect hepatocytes, where they become merozoites that infect red blood cells (erythrocytes). Within erythrocytes, merozoites begin a […] cycle of growth and division, after which the parasite is released to infect new red blood cells. Gametocytes, which form within erythrocytes as well, circulate in the bloodstream and are ingested by the mosquito, thereby completing the life cycle. To profile malarial isolates for differential chemical responses and to identify inhibitors of malarial growth, an assay that measures P. falciparum growth and replication within erythrocytes was employed. This assay uses a DNA binding fluorescent dye (SYBR Green) to detect parasite DNA following cell lysis. Because mature erythrocytes lack DNA, only Plasmodium-derived DNA is detected.
The SYBR Green viability assay was adapted from a method described previously (Plouffe et al., 2008). For screening 3 ul culture medium was dispensed into 1536 well black clear bottom plates (Aurora Biotechnologies) using a Multidrop Combi (Thermo Fisher Scientific Inc.), 23 nL compounds in DMSO were added by a pin tool (Kalypsys), and 5 ul of erythrocytes infected with P. falciparum (0.3% parasitemia, 2.5% hematocrit final concentration) were added. The plates were incubated at 37 C in a humidified incubator in 5% CO2 for 72 h, and 2 ul lysis buffer (20 mM Tris HCl, 10 mM EDTA, 0.16% saponin, 1.6% triton X, 10X SYBR Green I supplied as 10,000X […] by Invitrogen) was added to each well. The plates were mixed for 25 sec with gentle shaking and incubated overnight at room temperature in the dark. The following morning, fluorescence intensity at 485(14) nm excitation and 535(25) nm emission wavelengths was measured on an EnVision (Perkin Elmer) plate reader. Plate reads were normalized relative to the control inhibitor (0.29 uM artemisinin) and vehicle (DMSO) wells present on each plate and then corrected by an algorithm using vehicle-only control plates at the beginning and end of the compound plate stack.
(In general: qHTS replaces the single test concentration by a dilution series.)
For `Cc1c(C(=O)c2cccc3ccccc23)c2cccc3c2n1[C@H](CN1CCOCC1)CO3`, the parasite growth, % of control (lower = inhibition) worked out at 48.7%. As for `C=C[C@@H]1CN2CCC1C[C@H]2[C@H](O)c1ccnc2ccccc12` (stereo not given in full), the figure is 46.5%; as for `CN(C)[C@@H]1C(=O)C(C(N)=O)=C(O)[C@@]2(O)C(=O)C3=C(O)c4c(O)cccc4[C@@](C)(O)[C@H]3[C@H](O)[C@@H]12`, 32%. As to `C[C@]12COC(=O)C[C@@H]1CC[C@@H]1[C@H]2CC[C@@]2(C)[C@H]1CC[C@]2(C)O`, the parasite growth, % of control (lower = inhibition) is 93%.

As for `C=CCON=C(C[C@H]1O[C@@H]2O[C@]3(C)CC[C@@H]4[C@H](C)CC[C@@H]([C@H]1C)[C@@]24OO3)[C@H]1O[C@@H]2O[C@]3(C)CC[C@H]4[C@H](C)CC[C@@H]([C@@H]1C)[C@@]24OO3`, the parasite growth, % of control (lower = inhibition) came to 16.3%. `COc1cc2cc(c1Cl)N(C)C(=O)C[C@H](OC(=O)C(C)C)[C@]1(C)O[C@H]1[C@H](C)[C@@H]1C[C@@](O)(NC(=O)O1)[C@H](OC)C=CC=C(C)C2`: the parasite growth, % of control (lower = inhibition) amounted to 21.9%.

For `NC1=NC(=O)N2CC12` (stereo not given), the parasite growth, % of control (lower = inhibition) is 46.3%. `N#C[C@H](O[C@@H]1O[C@H](CO[C@@H]2O[C@H](CO)[C@H](O)[C@H](O)[C@H]2O)[C@H](O)[C@H](O)[C@H]1O)c1ccccc1`: the parasite growth, % of control (lower = inhibition) was 37.7%. With `CN[C@@H]1Cc2cccc3[nH]c(=O)n(c23)C1`, the parasite growth, % of control (lower = inhibition) was determined as 82.7%. Regarding `CCCCN1CCC(CNC(=O)c2c3n(c4ccccc24)CCCO3)CC1`, the parasite growth, % of control (lower = inhibition) stood at 38.7%. As for `Cc1nc(-c2ccc(-c3ccc(C(=O)N4CCc5cc6c(cc54)C4(CCN(C)CC4)CO6)cc3)c(C)c2)no1`, the figure is 77.5%. As for `CN(C)NC(=O)CCC(=O)O`, the parasite growth, % of control (lower = inhibition) worked out at 141%.

For `O=c1[nH]c2ccccc2n1C1CCN(Cc2ccc(-c3[nH]c4cc5ncnc5cc4nc3-c3ccccc3)cc2)CC1`, the parasite growth, % of control (lower = inhibition) came to 14.2%.

`CC[C@@]1(O)C(=O)OCc2c1cc1n(c2=O)Cc2cc3ccccc3nc2-1`: the parasite growth, % of control (lower = inhibition) worked out at 19.3%. For `C[C@]12CC[C@H](O)CC1=CC[C@H]1[C@H]3CCC(=O)[C@@]3(C)CC[C@@H]12`, the parasite growth, % of control (lower = inhibition) stood at 108%.

On to `O=C(N[C@H]1CN2CCC1CC2)c1ccc(Cl)cc1`, for which the parasite growth, % of control (lower = inhibition) came out at 31.9%. As to `CC[C@@H]1[C@@H](C)O[C@@](O)([C@@H](C)[C@H](O)[C@H](C)[C@H]2OC(=O)C=CC=C[C@@H](C)[C@@H]([C@@H](C)[C@@H](O)[C@H](C)[C@@]3(O)C[C@H](O[C@H]4C[C@H](O)[C@H](O)[C@H](C)O4)[C@H](CC)[C@@H](C)O3)OC(=O)C=CC=C[C@@H]2C)C[C@H]1O[C@H]1C[C@H](O)[C@H](O)[C@H](C)O1`, the parasite growth, % of control (lower = inhibition) worked out at 25.8%. Turning to `C=C1C[C@H]2[C@H]3CCC(=O)[C@@]3(C)CC[C@@H]2[C@@]2(C)C=CC(=O)C=C12`, the parasite growth, % of control (lower = inhibition) came out at 50.5%.

Turning to `CCOC(=O)c1c(C(C#N)=CN)c2ccc(Cl)c(Cl)c2n1C`, the parasite growth, % of control (lower = inhibition) stood at 149%. Then `C[C@H]1CCCC=CC2C[C@H](O)C[C@@H]2[C@H](O)C=CC(=O)O1` (stereo not given in full), with 9.15%; and `CO[C@H]1CCC(O[C@H]2C[C@H]([C@]3(C)CC[C@]4(C[C@H](O)[C@@H](C)[C@@H]([C@@H](C)C=C(C)C(=O)[C@H](C)C[C@H](C)C(=O)O)O4)O3)O[C@]3(O[C@@H]([C@H]4O[C@@](O)(CO)[C@H](C)C[C@H]4C)C[C@H]3C)[C@H]2C)O[C@H]1C` (stereo not given in full), with 23.1%. In the case of `CC(C)N[C@@H]1CCn2c(=O)[nH]c3cccc(c32)[C@@H]1O`, the parasite growth, % of control (lower = inhibition) turned out to be 118%.

Take `CC(C)(O)C=CC(=O)[C@](C)(O)[C@H]1[C@H](O)C[C@]2(C)[C@@H]3CC=C4[C@@H](C=C(O)C(=O)C4(C)C)[C@]3(C)C(=O)C[C@@]12C`: the parasite growth, % of control (lower = inhibition) was found to be 21.6%.

As to `O=C(Oc1ccc([N+](=O)[O-])cc1)N1CCN(Cc2cccc(Oc3ccccc3)c2)CC1`, the parasite growth, % of control (lower = inhibition) stood at 181%. With `O=C(NCC1CCOCC1)c1cnc(Nc2ccc(Cl)cc2Cl)nc1C(F)(F)F`, the parasite growth, % of control (lower = inhibition) worked out at 52.2%. Then `O=S(=O)(F)Cc1ccccc1`, with 85.6%; and `CC[C@H](CO)Nc1nc(NCc2ccccc2)c2ncn(C(C)C)c2n1`, with 48%. Then `NC1CC1c1ccccc1` (stereo not given), with 105%; and `C[C@@H]1O[C@@H](O[C@@H]2C=C3CC[C@@H]4[C@@H](CC[C@]5(C)[C@H](c6ccc(=O)oc6)CC[C@@]45O)[C@@]3(C)CC2)[C@H](O)[C@H](O)[C@H]1O`, with 96.7%. As for `CC(C)(C)[C@]1(O)C[C@@H]2OC(=O)C[C@@]23C(=O)O[C@@H]2OC(=O)[C@H](O)C213` (stereo not given in full), the figure is 81.5%; as for `CC1(N2CCC(n3c([C@@H]4CCCNC4)nc4ccccc43)CC2)CCCCCCC1`, 19.4%; as for `CCN1C[C@]2(OC(=O)c3ccccc3NC(C)=O)CC[C@H](OC)[C@@]34[C@H]5CC6[C@@H](OC)C[C@](O)(C(C[C@@H]23)[C@@H]14)[C@@]5(O)[C@@H]6OC`, 72.6%. With `CC=C(C)C(=O)O[C@H]1C(C)=C2[C@@H]3OC(=O)[C@@](C)(O)[C@@]3(O)[C@@H](OC(=O)CCC)C[C@](C)(OC(C)=O)[C@@H]2[C@@H]1OC(=O)CCCCCCC`, the parasite growth, % of control (lower = inhibition) came to 16.2%. On to `COc1cccc2c1[C@]13CCN(CC4CC4)[C@H](C2)[C@]1(OC)CCC(=O)C3`, for which the parasite growth, % of control (lower = inhibition) came to 31.9%. For the compound `O=C1CCC[C@@H]2[C@H]3CCCN4CCC[C@@H](CN12)[C@@H]34`, the parasite growth, % of control (lower = inhibition) came out at 95.1%.

On to `C[C@](O)(COc1ccc(C#N)cc1)C(=O)Nc1ccc(C#N)c(C(F)(F)F)c1`, for which the parasite growth, % of control (lower = inhibition) was 20.8%. `COc1ccc(CC2NCCc3cc(OC)c(OC)cc32)cc1OC` (stereo not given): the parasite growth, % of control (lower = inhibition) was found to be 55.8%.

Regarding `COC1=CC(C)=C[C@@H](C)[C@@H](O)[C@@H](C)CC(C)=CC=C[C@H](OC)[C@H]([C@@H](C)[C@@H](O)[C@H](C)[C@@]2(O)C[C@@H](O)[C@H](C)[C@@H](C(C)C)O2)OC1=O`, the parasite growth, % of control (lower = inhibition) was 13.8%. Regarding `Cc1ccccc1-n1c(Cn2cnc3c(N)ncnc32)nc2cccc(C)c2c1=O`, the parasite growth, % of control (lower = inhibition) came out at 6.97%. For the compound `CC(=Cc1csc(C)n1)[C@@H]1C[C@H]2O[C@@H]2CCC[C@H](C)[C@@H](O)[C@@H](C)C(=O)C(C)(C)[C@@H](O)CC(=O)O1`, the parasite growth, % of control (lower = inhibition) was 36.4%.
